Experimental data from PubChem BioAssay.
The source made the active and inactive calls.

Key:
[1] = test system: Human papillomavirus type 1a protein E7 (residues 44-93); experiment: small molecules binding HPV E7 44-93 – biochemical, small-molecule microarray, residues 44-93, 635 nm fluorescence, primary screen (AID 1108); details: fluorescence 635 nm, higher = more signal;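 also: E7 fragment applied at 1 µg/mL in TBST for 1 h at 4 C; score combines spot fluorescence with its signal to noise ratio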
[2] = hepatitis C replication reporter changes, two-sided – Huh7 cells, luciferase reporter, HCV replication inhibitor project, primary screen (AID 1109); details: Huh7 HCV replicon luciferase reporter, 48 h; higher = more signal;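 also: huh7 hepatoma cells harbouring a luciferase neomycin HCV replicon reporter; luciferase luminescence as measure of HCV replicon replication; test concentration not given here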
[3] = target: Left-right determination factor 2 (Homo sapiens) (UniProt O00292); experiment: small molecules binding LEFTY2 protein – biochemical, small-molecule microarray, 635 nm fluorescence scan, primary screen (AID 1110); details: higher = more signal
[4] = target: Calmodulin-1 (Homo sapiens) (UniProt P0DP23); experiment: small molecules binding calmodulin-1 with EGTA – biochemical, small-molecule microarray, Cy5-labelled CALM1, profiling panel (AID 1111); details: Cy5-CALM1 binding fluorescence, higher = more signal;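 also: labelled calmodulin applied in Tris saline Tween buffer holding calcium plus EGTA and DTT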
[5] = target: Calmodulin-1 (Homo sapiens) (UniProt P0DP23); experiment: small molecules binding Ca-loaded calmodulin-1 – biochemical, small-molecule microarray, Cy5-labelled CALM1, plus calcium, artefact control for SMM control-protein annotation, profiling panel (AID 1112); details: Cy5-CALM1 binding fluorescence, higher = more signal;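 also: score merges spot fluorescence with signal to noise from triplicate slides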
[6] = probe aWnt5a binding to arrayed compounds – biochemical, biotinylated probe, 635/667 nm fluorescence, primary screen (AID 1113); details: small-molecule microarray, higher = more signal;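 also: score merges 667 nm fluorescence intensity with signal-to-noise per printed feature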
[7] = probe aShh binding to arrayed compounds – biochemical, biotinylated probe, 635/667 nm fluorescence, primary screen (AID 1114); details: small-molecule microarray, higher = more signal;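 also: probe is biotin-labelled aShh protein from a stem cell growth factor screen; measures binding of labelled protein to compounds printed on the slide; score merges feature fluorescence at 667 nm with signal-to-noise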
[8] = probe aNog binding to arrayed compounds – biochemical, biotinylated probe, 635/667 nm fluorescence, primary screen (AID 1115); details: small-molecule microarray, higher = more signal;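 also: probe is biotinylated aNog protein used at 0.15 µg/mL for 1 h at 4 C; z-score combines 667 nm fluorescence of each spot with its signal to noise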
[9] = target: Torsin-1A-interacting protein 1 (Homo sapiens) (UniProt Q5JTV8); experiment: compound microarray binding of lysate hLAP1 – cell lysate, small-molecule microarray, COS7 lysate, 635/667 nm fluorescence, primary screen (AID 1116); details: 635 nm fluorescence, higher = more signal
[10] = target: Alpha-bungarotoxin (Bungarus multicinctus) (UniProt P60615); experiment: compounds binding labelled alpha-BTX control protein – biochemical, small-molecule microarray, Alexa647 label, 635/667 nm fluorescence, artefact control for SMM control protein annotation, profiling panel (AID 1117); details: alpha-BTX-A647 binding fluorescence, higher = more signal
Albumin (Bos taurus) = Albumin (Bos taurus) (UniProt P02769); experiment: compounds binding labelled BSA control protein – biochemical, small-molecule microarray, Alexa647 label, 635/667 nm fluorescence, artefact control for SMM control protein annotation, profiling panel (AID 1118); details: BSA-A647 binding, fluorescence 635 nm, higher = more signal;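 also: score merges 667 nm emission intensity and signal-to-noise per printed compound spot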
[11] = probe aXIP binding to arrayed compounds – biochemical, NeuroSMM set, 635/667 nm fluorescence, primary screen (AID 1119); details: small-molecule microarray, higher = more signal, called active from +8 up or from −8 down;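 also: probe is the protein aXip251-270 applied at 1 µg/mL to compound-printed slides; binding of probe to printed compounds measured as 667 nm fluorescence plus signal to noise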
[12] = probe aNOTCH3 binding on compound microarray – biochemical, small-molecule microarray, 635/667 nm fluorescence, primary screen (AID 1120); details: higher = more signal;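 also: probe is a biotin-tagged antibody raised against NOTCH3 rather than NOTCH3 protein; score merges spot fluorescence near 667 nm with spot signal to noise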
[13] = probe aNOTCH2 binding on compound microarray – biochemical, small-molecule microarray, 635/667 nm fluorescence, primary screen (AID 1121); details: higher = more signal;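 also: score merges feature fluorescence read at 667 nm with its signal to noise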
[14] = target: Carbonic anhydrase 2 (Homo sapiens) (UniProt P00918); experiment: compounds binding carbonic anhydrase 2 – biochemical, small-molecule microarray, Alexa647-labelled CAII, profiling panel (AID 1122); details: CAII-A647 binding fluorescence, higher = more signal
[15] = COS7 lysate on small-molecule microarray, probe aHis, 635 nm (AID 1123); details: COS7 cell lysate, fluorescence, higher = more signal;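 also: z-score combines 667nm fluorescence intensity with signal-to-noise per printed compound spot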
[16] = probe aLAP1 signal on lysate-treated microarray – cell lysate, small-molecule microarray, COS7 lysate, primary screen (AID 1124); details: probe aLAP1, fluorescence, higher = more signal;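 also: lysate comes from COS7 cells expressing LAP1 and is applied at 0.3 µg/mL; score merges spot fluorescence near 667 nm with signal-to-noise over triplicate slides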
Sam68 (KHDRBS1) = experiment: compounds binding KHDRBS1 protein – biochemical, small-molecule microarray, 635 nm fluorescence, primary screen (AID 1125); details: higher = more signal;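 also: score merges 667 nm channel intensity with signal to noise over triplicate slides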
[17] = test system: Chordin-like protein 2 (CHRDL2); experiment: compounds binding chordin-like 2 – biochemical, small-molecule microarray, 635 nm fluorescence, primary screen (AID 1126); details: fluorescence 635 nm, higher = more signal;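 also: printed compound slides probed with Chrdl2 protein at 4 µg/mL for 1 h at 4 C; score merges 667 nm emission intensity with signal to noise over three replicate slides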
[18] = target: Concanavalin-A (Canavalia ensiformis) (UniProt P02866); experiment: compounds binding concanavalin A lectin – biochemical, small-molecule microarray, Alexa647 label, 635 nm, artefact control for SMM control protein annotation, primary screen (AID 1127); details: ConA-A647 binding fluorescence, higher = more signal;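 also: z combines 667 nm emission intensity with signal-to-noise across three replicate slides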
Chain of Concanavalin-A (Canavalia ensiformis) (P02866 whole entry, looked up): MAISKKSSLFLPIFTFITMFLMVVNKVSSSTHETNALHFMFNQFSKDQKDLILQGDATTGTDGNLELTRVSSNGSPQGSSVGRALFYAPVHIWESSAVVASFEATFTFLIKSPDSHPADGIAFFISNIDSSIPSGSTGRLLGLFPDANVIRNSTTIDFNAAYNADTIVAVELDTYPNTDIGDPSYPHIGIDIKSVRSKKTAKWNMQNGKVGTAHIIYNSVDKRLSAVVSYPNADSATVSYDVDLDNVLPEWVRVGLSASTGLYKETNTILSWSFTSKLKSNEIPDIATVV

Chain of Alpha-bungarotoxin (Bungarus multicinctus) (P60615 whole entry, looked up): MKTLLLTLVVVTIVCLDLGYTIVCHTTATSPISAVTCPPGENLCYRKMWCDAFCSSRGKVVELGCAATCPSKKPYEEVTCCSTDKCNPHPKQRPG
Chain of Albumin (Bos taurus) (P02769 whole entry, looked up): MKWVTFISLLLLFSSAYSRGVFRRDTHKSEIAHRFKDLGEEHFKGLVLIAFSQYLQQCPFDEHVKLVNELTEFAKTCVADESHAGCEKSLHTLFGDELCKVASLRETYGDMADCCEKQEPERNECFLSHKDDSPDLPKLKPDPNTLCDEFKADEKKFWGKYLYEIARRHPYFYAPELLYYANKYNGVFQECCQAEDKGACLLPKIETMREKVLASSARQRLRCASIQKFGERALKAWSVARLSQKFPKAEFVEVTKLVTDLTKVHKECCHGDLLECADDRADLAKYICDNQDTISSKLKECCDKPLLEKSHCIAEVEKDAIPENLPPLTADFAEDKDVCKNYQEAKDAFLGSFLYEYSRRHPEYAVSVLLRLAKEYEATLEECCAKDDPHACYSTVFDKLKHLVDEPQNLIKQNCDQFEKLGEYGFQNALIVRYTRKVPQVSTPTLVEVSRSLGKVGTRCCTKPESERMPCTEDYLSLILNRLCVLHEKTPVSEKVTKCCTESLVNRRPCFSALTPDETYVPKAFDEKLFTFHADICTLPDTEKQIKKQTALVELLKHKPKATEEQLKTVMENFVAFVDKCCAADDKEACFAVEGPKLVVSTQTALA
Chain of Torsin-1A-interacting protein 1 (Homo sapiens) (Q5JTV8 whole entry, looked up): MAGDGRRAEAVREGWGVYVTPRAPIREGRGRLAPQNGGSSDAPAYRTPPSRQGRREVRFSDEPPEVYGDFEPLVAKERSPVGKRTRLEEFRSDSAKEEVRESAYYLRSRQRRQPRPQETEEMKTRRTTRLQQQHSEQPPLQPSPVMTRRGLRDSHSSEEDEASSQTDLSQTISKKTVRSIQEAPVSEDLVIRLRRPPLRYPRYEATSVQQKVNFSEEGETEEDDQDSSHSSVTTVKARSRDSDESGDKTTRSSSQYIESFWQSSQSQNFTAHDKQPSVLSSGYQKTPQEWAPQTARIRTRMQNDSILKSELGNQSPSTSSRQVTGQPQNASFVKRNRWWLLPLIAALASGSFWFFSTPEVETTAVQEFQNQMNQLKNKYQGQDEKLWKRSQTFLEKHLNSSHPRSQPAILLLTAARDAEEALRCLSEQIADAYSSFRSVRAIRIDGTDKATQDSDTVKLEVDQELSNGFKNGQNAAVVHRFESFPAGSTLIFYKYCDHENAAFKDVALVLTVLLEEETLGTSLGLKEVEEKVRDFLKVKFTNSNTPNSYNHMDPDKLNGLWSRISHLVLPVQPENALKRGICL
Chain of Left-right determination factor 2 (Homo sapiens) (O00292 whole entry, looked up): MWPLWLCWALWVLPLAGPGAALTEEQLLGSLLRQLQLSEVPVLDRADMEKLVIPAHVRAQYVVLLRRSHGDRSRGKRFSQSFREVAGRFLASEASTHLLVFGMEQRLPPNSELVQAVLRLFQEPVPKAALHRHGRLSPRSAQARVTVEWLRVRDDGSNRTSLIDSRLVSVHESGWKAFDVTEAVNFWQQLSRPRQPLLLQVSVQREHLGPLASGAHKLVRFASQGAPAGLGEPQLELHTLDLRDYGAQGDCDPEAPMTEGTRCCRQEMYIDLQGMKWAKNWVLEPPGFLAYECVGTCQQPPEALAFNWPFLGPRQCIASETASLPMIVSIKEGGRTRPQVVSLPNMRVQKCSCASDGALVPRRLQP

SMILES | composite z-score [1] | z-score [2] | composite z-score [3] | composite z-score [4] | composite z-score [5] | composite z-score [6] | composite z-score [7] | composite z-score [8] | composite z-score [9] | composite z-score [10] | composite z-score (Albumin (Bos taurus)) | composite Z-score [11] | composite z-score [12] | composite z-score [13] | composite z-score [14] | composite z-score [15] | composite z-score [16] | composite z-score (Sam68 (KHDRBS1)) | composite z-score [17] | composite z-score [18]
CCN1C(=O)[C@H]2[C@H]3[C@H](O)[C@H](O)CC(=O)[C@H]3CC[C@H]2C1=O | 0.566 | -0.693 | 0.872 | -0.123 | -0.448 | -0.0472 | 0.0278 | -0.158 | 0.161 | 0.113 | 0.234 | -0.274 (inactive) | -0.0921 | -0.0793 | 0.0164 | -0.209 | 0.0555 | 0.47 | 0.689 | 0.541
CCOC(=O)[C@H](CC(C)C)NC(=O)CCC1CC(OC(=O)NCc2ccc3c(c2)OCO3)CC2(CCCC(COC(=O)NCC3CCCCC3)O2)O1 (stereo not given in full) | 1.39 | -1.49 | 0.894 | -0.0184 | -0.381 | -0.0087 | 0.131 | -0.367 | 0.711 | 0.415 | 0.235 | 0.189 (inactive) | 0.31 | -0.207 | 0.368 | 0.636 | 0.244 | 1.32 | 0.567 | 0.512
COC(=O)NCC=Cc1nc(CCCO)co1 | 0.722 | -0.0343 | 0.493 | -0.368 | -0.98 | -0.0462 | 0.0141 | -0.137 | 0.116 | -0.498 | 0.782 | 0.678 (inactive) | -0.0362 | -0.153 | -0.0958 | 0.549 | 0.215 | 0.559 | 0.809 | 0.161
COc1cccc([C@H]2Oc3ccc(OC)cc3C(=NOC[C@@H](C)[C@H](OCc3ccccc3)C(C)C)[C@@H]2O)c1 | 0.274 | -2.55 | 0.476 | -0.0749 | 0.619 | -0.206 | -0.0858 | 0.2 | 0.251 | 0.452 | 0.422 | 0.237 (inactive) | -0.162 | -0.0512 | 0.689 | 0.923 | 1.37 | 0.413 | -0.269 | 0.0788
COc1cccc([C@H]2Oc3ccc(OC)cc3C(=NOC[C@@H](O)[C@H]3O[C@@H]4OC(C)(C)O[C@@H]4[C@H]3O)[C@@H]2O)c1 | 0.0743 | 4.33 | 0.583 | -0.284 | -0.273 | -0.139 | -0.304 | -0.409 | 0.64 | -0.106 | 0.891 | -0.563 (inactive) | 0.0831 | -0.139 | -0.149 | 0.48 | 0.248 | 0.706 | 0.461 | 0.532
CC(C)CON=C1C[C@@H](O)[C@@H](O)[C@@H]2[C@@H]3C(=O)N(c4ccc(F)cc4F)C(=O)[C@@H]3CC[C@H]12 | 1.38 | -0.666 | 0.923 | 0.0597 | -0.809 | -0.0735 | -0.0169 | 0.106 | 0.272 | 0.198 | 0.541 | 0.109 (inactive) | -0.122 | -0.17 | 0.501 | 0.602 | 0.311 | 1.28 | 0.554 | 0.303
